# Experimental data reported in PubChem BioAssay (NCATS).
# Values without a mark were called inactive. Inconclusive results are not listed. Active and inactive are the calls of the source. Unless noted, the call rests on the fitted dose curve; in most records, active means well fitted curve in the direction sought with a large enough effect; inconclusive means small, poorly fitted or top-dose-only effect, or another doubt; inactive means no such curve, though single readings can be large; an effect the other way counts as inactive or inconclusive.
# Assays:
# [1] = Counterscreen for APE1 Inhibitors: Fluorescent Dye Displacement Validation Assay (AID 1707);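 further: plate controls were ThO with dsDNA and no compound for no effect and ThO without dsDNA for full effect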
# Outline: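 Counterscreen flags promiscuous DNA binders: compounds displacing ThO from duplex DNA (abasic THF site, 50 nM) reduce 540 nm emission (480 nm excitation). ThO 250 nM final; Tris-HCl pH 7.5 with NaCl, MgCl2 and Tween-20.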
# [2] = qHTS for differential inhibitors of proliferation of Plasmodium falciparum line 7G8 (AID 1815);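 further: potency means the concentration at half of the fitted maximal effect; parasite growth measured after three days of incubation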
# [3] = qHTS for differential inhibitors of proliferation of Plasmodium falciparum line GB4 (AID 1816); details: Potency: Plasmodium falciparum GB4 proliferation inhibition;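 further: potency means the concentration at half of the fitted maximal effect; parasite growth measured after 72 h incubation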
# [4] = qHTS for differential inhibitors of proliferation of Plasmodium falciparum line 3D7 (AID 1876); further: potency means the concentration at half of the fitted maximal effect
# [5] = qHTS for differential inhibitors of proliferation of Plasmodium falciparum line D10 (AID 1877);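 further: potency means the concentration at half of the fitted maximal effect; parasites grown with compound for 72 h before DNA staining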
# [6] = qHTS for differential inhibitors of proliferation of Plasmodium falciparum line Dd2 (AID 1882); details: Potency: Plasmodium falciparum Dd2 proliferation inhibition; further: potency means the concentration at half of the fitted maximal effect; nearly all actives have a fitted effect of over 65% in size
# Outline: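 RBC culture, 0.3% parasitemia / 2.5% Hct final; cpd added by pin tool in DMSO; 72 h, 37 C, 5% CO2; lysis buffer + SYBR Green I, o/n RT dark; FI 485/535; norm. to artemisinin 0.29 uM and DMSO.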
# [7] = qHTS for differential inhibitors of proliferation of Plasmodium falciparum line W2 (AID 1883); details: Potency: Plasmodium falciparum W2 proliferation inhibition;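 further: potency means the concentration at half of the fitted maximal effect; parasites grown with compound for 72 h before lysis and staining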
# [8] = qHTS for differential inhibitors of proliferation of Plasmodium falciparum line HB3 (AID 1886); details: Potency: Plasmodium falciparum HB3 proliferation inhibition;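 further: potency means the concentration at half of the fitted maximal effect; parasites grown with compound for 72 h before SYBR Green readout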
# [9] = target: Ferritin light chain (Equus caballus) (UniProt P02791); assay: qHTS Validation Assay for Identification of Novel General Anesthetics (AID 2323); further: series mostly up to about 77 µM; on the % scale 0 is the no-effect control and ±100 the full control effect
# Outline: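 Horse-spleen apoferritin (10 uM) in PBS with 50% saturated 1-aminoanthracene; compounds pin-transferred, 10 min at room temperature. Fluorescence read at 380/535 nm, normalized to free 1-AMA and 1-AMA/apoferritin values; four-parameter Hill fit.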
# [10] = target: ATP-dependent DNA helicase Q1 (Homo sapiens) (UniProt P46063); assay: qHTS Validation Assay for Inhibitors of RecQ-Like Dna Helicase 1 (RECQ1) (AID 2353);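 further: plate controls were DMSO vehicle for no effect and enzyme-free control for full effect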
# Outline: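 RECQ1T1 50 nM; forked duplex (20 bp + 30-nt ss tails) 200 nM, ATP 2 mM final; pH 8.0, 2 mM MgCl2, 2.5 ug/ml poly(dI-dC); 15 min compound preincubation; discontinuous kinetic read over 2 h at RT.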
# [11] = Validation screen for small molecules that induce DNA re-replication in MCF 10A normal breast cells (AID 463097); further: 0% is about no effect; nearly all actives have a fitted effect of over 60% in size
# Outline: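 MCF 10A cells exposed to compound 48 hr at 37 C, 5% CO2, then Hoechst-stained 40 min. Laser-scanning imaging of nuclear DNA content (405 nm ex, 500-530 nm em); re-replication scored as rise in nuclei with elevated fluorescence intensity.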
# [12] = Quantitative high throughput screen for delayed death inhibitors of the malarial parasite plastid, 96 hour incubation (AID 488745); further: potency means the concentration at half of the fitted maximal effect; nearly all actives have a fitted effect of over 70% in size
# Outline: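 Two-generation (96 h) exposure of luciferase-reporter P. falciparum in erythrocytes, 2% hematocrit, 0.1% parasitemia final, 37 C, 5% CO2, RPMI 1640 with 0.5% Albumax. Growth inhibition scored by reduced luminescence.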
# [13] = Quantitative high throughput screen for delayed death inhibitors of the malarial parasite plastid, 48 hour incubation (AID 488752); further: potency means the concentration at half of the fitted maximal effect; nearly all actives have a fitted effect of over 65% in size
# Outline: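 Cultures: infected erythrocytes at final 2% hematocrit and 0.1% parasitemia in Albumax-supplemented RPMI. Parasites express integrated firefly luciferase. Incubation with compound lasts 48 h before luminescent detection of remaining reporter activity.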
# [14] = target: M-phase phosphoprotein 8 (Homo sapiens) (UniProt Q99549); assay: qHTS Validation Assay for Inhibitors for MPP8 Chromodomain Interactions with Methylated Histone Tails (AID 488949); further: potency means the concentration at half of the fitted maximal effect; nearly all actives have a fitted effect of over 55% in size
# Outline: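 MPP8 (50 nM) was pre-bound to 50 nM biotinylated H3(1-18)K9me3 peptide in PBS pH 7.4 with 0.01% Tween-20. Compounds were then added for 30 min at room temperature, and complex disruption was read by AlphaScreen with streptavidin donor and nickel-chelate acceptor beads.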
# [15] = target: Transient receptor potential cation channel subfamily V member 1 (Homo sapiens) (UniProt Q8NER1); assay: HTS Assay for Compounds that Act as Enhancers of the Vanilloid Receptor 1 (AID 488979); further: 0% is about no effect
# Outline: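 Calcium influx kinetics via Fluo-8 (480/520 nm) in TRPV1-expressing cells, 2000/well cultured overnight at 35.5C. Compound-alone read 3 min (agonist phase), followed by EC20 capsaicin challenge for 2 min (enhancer phase).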
# [16] = target: Thyrotropin receptor (Homo sapiens) (UniProt P16473); assay: qHTS Assay for Antagonists of the Thyroid Stimulating Hormone Receptor (AID 488980); further: series mostly up to about 58 µM; 0% is about no effect
# Outline: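 TSHR-transfected HEK293 cells (2000/well) in HEPES-buffered HBSS with 70 uM RO 20-1724 were stimulated with 4 nM TSH (EC80, final) in the presence of compound. cAMP was measured by HTRF competition after lysis and 30 min at RT.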
# [17] = target: Thyrotropin-releasing hormone receptor (Homo sapiens) (UniProt P34981); assay: qHTS for Small Molecule Agonists and Allosteric Enhancers of Human TRH Receptor: Validation Screen for Agonists (AID 493127;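 active means calcium activation more than 3 SD above the typical response in the agonist read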;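 further: intracellular calcium rise by fluo-8 fluorescence before TRH EC20 addition; 0% is about no effect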); details: TRH receptor agonist cell assay; at 2 µM; stronger effect = higher value
# Outline: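 Kinetic fluorescence assay of agonist-induced calcium release: overnight-plated TRHR cells, room-temperature fluo-8 loading, baseline then compound addition with per-second reads.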
# [18] = target: Galactokinase (Homo sapiens) (UniProt P51570); assay: qHTS Validation Assay for Inhibitors of Human Galactokinase (GALK) (AID 493189); further: 0% is about no effect
# Outline: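 GALK (5 nM) with 35 uM ATP and 100 uM galactose in HEPES pH 8.0 with MgCl2, NaCl, DTT and BSA. Reaction ran 1 h at room temperature. Residual ATP read by Kinase-Glo Plus luminescence.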
# [19] = Validation screen for small molecules that induce DNA re-replication in SW480 colon adenocarcinoma cells (AID 504364); further: 0% is about no effect
# Outline: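 Hoechst-stained SW480 nuclei, imaged at 405 nm excitation after 48 hr compound exposure, were counted for elevated DNA content as the re-replication signal.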
# Sequence of Thyrotropin-releasing hormone receptor (Homo sapiens) (P34981 whole entry, looked up): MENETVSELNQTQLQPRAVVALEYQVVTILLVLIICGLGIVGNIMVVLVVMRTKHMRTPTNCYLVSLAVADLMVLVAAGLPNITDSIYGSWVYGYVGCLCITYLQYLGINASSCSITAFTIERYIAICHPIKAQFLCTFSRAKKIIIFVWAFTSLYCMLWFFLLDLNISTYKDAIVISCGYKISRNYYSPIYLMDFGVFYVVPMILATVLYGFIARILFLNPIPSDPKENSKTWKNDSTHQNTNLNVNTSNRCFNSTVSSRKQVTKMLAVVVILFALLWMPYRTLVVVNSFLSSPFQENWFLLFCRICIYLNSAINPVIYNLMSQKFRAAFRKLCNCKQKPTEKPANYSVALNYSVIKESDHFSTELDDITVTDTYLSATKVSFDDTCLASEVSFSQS
# Sequence of Transient receptor potential cation channel subfamily V member 1 (Homo sapiens) (Q8NER1 whole entry, looked up): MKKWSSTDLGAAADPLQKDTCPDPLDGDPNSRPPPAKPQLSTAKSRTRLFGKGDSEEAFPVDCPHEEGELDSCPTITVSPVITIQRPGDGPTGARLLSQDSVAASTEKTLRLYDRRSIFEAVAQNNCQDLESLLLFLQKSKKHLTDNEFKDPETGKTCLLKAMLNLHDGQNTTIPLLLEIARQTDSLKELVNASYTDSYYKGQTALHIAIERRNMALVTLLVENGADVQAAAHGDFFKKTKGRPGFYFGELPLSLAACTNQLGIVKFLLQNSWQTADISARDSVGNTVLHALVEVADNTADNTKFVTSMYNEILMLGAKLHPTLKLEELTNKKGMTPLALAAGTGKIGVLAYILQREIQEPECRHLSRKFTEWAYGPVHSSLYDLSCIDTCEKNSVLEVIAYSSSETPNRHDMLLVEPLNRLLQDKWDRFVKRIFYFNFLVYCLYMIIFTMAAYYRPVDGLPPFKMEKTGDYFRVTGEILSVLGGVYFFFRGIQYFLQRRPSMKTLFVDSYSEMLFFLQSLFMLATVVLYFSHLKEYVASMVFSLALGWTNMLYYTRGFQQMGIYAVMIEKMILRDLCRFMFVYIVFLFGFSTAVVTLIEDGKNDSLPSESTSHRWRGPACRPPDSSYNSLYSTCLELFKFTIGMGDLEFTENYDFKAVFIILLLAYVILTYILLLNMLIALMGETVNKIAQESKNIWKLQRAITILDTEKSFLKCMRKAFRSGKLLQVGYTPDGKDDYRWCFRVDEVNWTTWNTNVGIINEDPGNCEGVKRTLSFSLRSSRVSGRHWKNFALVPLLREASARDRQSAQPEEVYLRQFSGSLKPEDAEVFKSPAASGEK
# Sequence of M-phase phosphoprotein 8 (Homo sapiens) (Q99549 whole entry, looked up): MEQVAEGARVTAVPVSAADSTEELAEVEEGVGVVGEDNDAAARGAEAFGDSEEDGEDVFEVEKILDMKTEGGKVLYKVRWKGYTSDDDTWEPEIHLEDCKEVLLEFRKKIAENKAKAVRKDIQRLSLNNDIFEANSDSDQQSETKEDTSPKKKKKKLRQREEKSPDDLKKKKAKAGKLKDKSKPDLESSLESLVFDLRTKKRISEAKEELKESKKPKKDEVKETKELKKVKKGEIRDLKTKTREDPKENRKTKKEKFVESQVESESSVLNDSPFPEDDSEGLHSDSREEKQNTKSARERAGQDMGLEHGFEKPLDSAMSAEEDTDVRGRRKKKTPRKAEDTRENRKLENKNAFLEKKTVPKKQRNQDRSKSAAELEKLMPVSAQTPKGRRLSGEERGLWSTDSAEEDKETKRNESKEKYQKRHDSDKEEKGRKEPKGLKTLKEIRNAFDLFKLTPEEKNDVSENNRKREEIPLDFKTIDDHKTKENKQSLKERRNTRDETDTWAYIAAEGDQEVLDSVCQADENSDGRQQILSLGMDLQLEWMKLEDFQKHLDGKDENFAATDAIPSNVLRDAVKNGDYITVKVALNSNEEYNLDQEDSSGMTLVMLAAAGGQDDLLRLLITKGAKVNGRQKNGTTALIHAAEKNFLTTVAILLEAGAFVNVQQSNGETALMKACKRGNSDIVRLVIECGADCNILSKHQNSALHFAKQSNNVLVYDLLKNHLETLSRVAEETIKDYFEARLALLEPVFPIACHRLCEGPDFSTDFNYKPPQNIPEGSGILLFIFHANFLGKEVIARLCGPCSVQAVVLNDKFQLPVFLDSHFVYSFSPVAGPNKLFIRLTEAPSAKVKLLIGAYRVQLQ
# Sequence of ATP-dependent DNA helicase Q1 (Homo sapiens) (P46063 whole entry, looked up): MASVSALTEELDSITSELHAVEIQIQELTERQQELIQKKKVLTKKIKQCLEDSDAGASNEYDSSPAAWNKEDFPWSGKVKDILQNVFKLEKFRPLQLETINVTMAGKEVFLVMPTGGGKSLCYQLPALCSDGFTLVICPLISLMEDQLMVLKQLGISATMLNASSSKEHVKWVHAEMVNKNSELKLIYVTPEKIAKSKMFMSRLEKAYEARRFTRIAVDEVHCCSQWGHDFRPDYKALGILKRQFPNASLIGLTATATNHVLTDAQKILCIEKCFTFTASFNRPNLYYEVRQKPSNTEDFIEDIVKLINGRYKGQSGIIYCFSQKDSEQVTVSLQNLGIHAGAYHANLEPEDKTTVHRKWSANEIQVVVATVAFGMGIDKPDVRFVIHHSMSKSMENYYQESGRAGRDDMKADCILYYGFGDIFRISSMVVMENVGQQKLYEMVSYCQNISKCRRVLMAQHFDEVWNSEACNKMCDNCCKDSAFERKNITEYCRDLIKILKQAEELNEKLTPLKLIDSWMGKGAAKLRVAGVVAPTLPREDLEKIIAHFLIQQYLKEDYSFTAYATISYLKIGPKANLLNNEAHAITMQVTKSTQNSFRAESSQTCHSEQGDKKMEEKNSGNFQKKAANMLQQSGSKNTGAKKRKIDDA
# Sequence of Ferritin light chain (Equus caballus) (P02791 2-175 limits assumed): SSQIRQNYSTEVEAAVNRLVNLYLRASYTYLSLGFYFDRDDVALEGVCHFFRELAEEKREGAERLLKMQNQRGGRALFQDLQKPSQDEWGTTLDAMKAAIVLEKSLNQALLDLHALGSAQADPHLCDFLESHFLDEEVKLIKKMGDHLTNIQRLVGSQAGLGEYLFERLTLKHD
# Sequence of Thyrotropin receptor (Homo sapiens) (P16473 whole entry, looked up): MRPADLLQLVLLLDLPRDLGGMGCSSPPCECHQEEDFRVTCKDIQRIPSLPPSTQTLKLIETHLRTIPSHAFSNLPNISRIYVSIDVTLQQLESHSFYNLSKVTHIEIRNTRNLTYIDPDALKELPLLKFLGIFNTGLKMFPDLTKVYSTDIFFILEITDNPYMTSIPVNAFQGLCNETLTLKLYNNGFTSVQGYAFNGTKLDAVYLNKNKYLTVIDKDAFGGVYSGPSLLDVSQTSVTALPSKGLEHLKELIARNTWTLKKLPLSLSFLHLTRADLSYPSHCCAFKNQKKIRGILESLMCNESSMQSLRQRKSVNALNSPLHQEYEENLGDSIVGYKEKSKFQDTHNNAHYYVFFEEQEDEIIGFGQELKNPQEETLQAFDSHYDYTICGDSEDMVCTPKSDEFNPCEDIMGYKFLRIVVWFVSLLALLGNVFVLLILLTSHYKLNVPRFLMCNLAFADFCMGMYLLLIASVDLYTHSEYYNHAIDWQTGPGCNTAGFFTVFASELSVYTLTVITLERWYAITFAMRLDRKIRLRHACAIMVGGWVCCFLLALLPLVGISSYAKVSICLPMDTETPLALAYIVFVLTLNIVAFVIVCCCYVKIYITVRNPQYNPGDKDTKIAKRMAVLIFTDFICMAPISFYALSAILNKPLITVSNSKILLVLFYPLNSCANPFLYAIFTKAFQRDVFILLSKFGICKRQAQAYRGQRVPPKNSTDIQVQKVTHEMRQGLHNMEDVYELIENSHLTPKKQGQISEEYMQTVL
# Sequence of Galactokinase (Homo sapiens) (P51570 whole entry, looked up): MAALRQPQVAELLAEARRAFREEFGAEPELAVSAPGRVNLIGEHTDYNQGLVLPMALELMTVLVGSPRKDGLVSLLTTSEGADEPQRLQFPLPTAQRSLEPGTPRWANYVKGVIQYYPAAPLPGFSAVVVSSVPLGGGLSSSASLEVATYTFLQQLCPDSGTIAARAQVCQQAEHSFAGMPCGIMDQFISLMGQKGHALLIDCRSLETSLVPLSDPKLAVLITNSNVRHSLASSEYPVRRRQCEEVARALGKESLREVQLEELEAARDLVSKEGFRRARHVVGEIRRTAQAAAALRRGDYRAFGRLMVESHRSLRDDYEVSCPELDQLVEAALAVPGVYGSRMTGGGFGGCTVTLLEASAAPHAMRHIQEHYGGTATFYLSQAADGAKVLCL
structure (smiles),measurement,setting,value
COC(=O)c1c(-c2cc(OC)c(OC)c(OC)c2)c2ccc(OCc3ccccn3)cc2c(=O)n1-c1ccc(N)cc1,Potency,[1],inactive
same,Potency,[2],0.891 µM (active)
same,Potency,[3],2.82 µM (active)
same,Potency,[4],3.98 µM (active)
same,Potency,[5],7.08 µM (active)
same,Potency,[6],2 µM (active)
same,Potency,[7],2.24 µM (active)
same,Potency,[8],2.82 µM (active)
same,outcome,[9],inactive
same,Potency,[10],inactive
same,outcome,[11],inactive
same,Potency,[12],7.38 µM (active)
same,Potency,[13],9.28 µM (active)
same,Potency,[14],28.2 µM (active)
same,outcome,[15],inactive
same,outcome,[16],inactive
same,activation,[17],-4%
same,outcome,[18],inactive
same,outcome,[19],inactive
